For 13 molecules, growth results are on record in PubChem BioAssay (NCI).

Some test systems named below: EKVX NSCLC; SN12C renal; UO-31 renal; TK-10 renal; ACHN renal; CAKI-1 renal; A498 renal; CCRF-CEM leukemia; MOLT-4 leukemia; SR leukemia.
What all share (assay): NCI-60 one-dose screen, 48 h (100 = growth as untreated, 0 = no growth, -100 = all killed)
What all share (settings): 10 µM

About 83,000 compounds went through this panel and 20% of them were active in at least one assay; those are over-represented in the sample as a whole.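 Compound tested at a single concentration for 48 hours in 96-well plates; a percent growth value below 10 was scored as active.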 Unmarked numbers belong to inactive results. Active and inactive are the calls of the source.

`COc1ccc2c(c1)sc1nc(-c3ccccc3)c(-c3ccsc3)n12`: the growth with EKVX NSCLC is 40.8%; with SN12C renal, 50.2%; in the assay with UO-31 renal, 37.8%; in the assay with TK-10 renal it was 46.1%; in the assay on ACHN renal, 54.2%; in the assay with CAKI-1 renal, 27.9%. Besides, the growth is -7.5% (active) in the assay on A498 renal, 23.2% in the assay with CCRF-CEM leukemia and 36.4% with MOLT-4 leukemia.
For `COc1cc(-c2cc(C(=O)N3CCN(C(=O)c4ccccc4NCc4ccco4)CC3)nc3cc(-c4ccccc4)nn23)cc(OC)c1OC`, the growth was 49% in the assay with EKVX NSCLC; 44.4% in the assay with SN12C renal; 6.15% (active) with UO-31 renal; 35.8% in the assay with TK-10 renal; 53.6% in the assay with ACHN renal; 12% with CAKI-1 renal. The growth with A498 renal was -0.0574% (active); in the assay on CCRF-CEM leukemia, 19.3%; with MOLT-4 leukemia, 37.8%; with SR leukemia it was -2.88% (active).
Consider `COc1ccc(-c2nc3ncccn3c2-c2nnc(-c3ccc(F)cc3)o2)cc1`, for which the growth is 96% in the assay on EKVX NSCLC; 91% in the assay on SN12C renal; 79.2% in the assay with UO-31 renal; 113% in the assay on TK-10 renal; 97.6% in the assay on ACHN renal; 100% in the assay with CAKI-1 renal. Further, the growth was 81% in the assay with A498 renal, 94.4% in the assay on CCRF-CEM leukemia, 97.1% in the assay on MOLT-4 leukemia and 108% with SR leukemia.
As to `COc1ccc(NC(=O)Cc2nc3nc4sc(C)c(C)c4c(=O)n3[nH]2)cc1`, the growth with EKVX NSCLC was 93.1%; in the assay with SN12C renal it was 106%; in the assay with UO-31 renal, 83.1%; with TK-10 renal, 115%; with ACHN renal it was 107%; with CAKI-1 renal, 98%. In addition, the growth with A498 renal was 122%; with CCRF-CEM leukemia, 90.4%; with MOLT-4 leukemia, 99.4%; with SR leukemia, 99.1%.
As to `NC1(C(=O)O)CSSC1`, the growth in the assay on EKVX NSCLC is 78.9%; in the assay with SN12C renal, 39.5%; in the assay with UO-31 renal it was 57.6%; in the assay with TK-10 renal it was 64.3%; in the assay with ACHN renal it was 49.4%; in the assay with CAKI-1 renal, 101%. For the same molecule, the growth in the assay with A498 renal was 56.2%; with CCRF-CEM leukemia, 78.5%; in the assay with MOLT-4 leukemia it was 87.3%; in the assay with SR leukemia, 89.5%.
Consider `CC(=O)/C(=C/c1ccccc1)C(=O)CC(C)C`, for which the growth was 99.6% in the assay with EKVX NSCLC; 108% in the assay on SN12C renal; 83.1% in the assay on UO-31 renal; 84.2% with TK-10 renal; 84.7% in the assay with ACHN renal; 100% in the assay on CAKI-1 renal. Besides, the growth in the assay with A498 renal was 96.1%; in the assay with CCRF-CEM leukemia, 9% (active); in the assay on MOLT-4 leukemia, 34.1%; in the assay with SR leukemia, 1.48% (active).
For the molecule `COc1ccc(NC(=O)CSc2nc3ccccc3c(=O)n2CCc2ccccc2)cc1`, the growth was 75.2% in the assay with EKVX NSCLC; 79% in the assay with SN12C renal; 90.2% in the assay on UO-31 renal; 109% in the assay with TK-10 renal; 93.4% with ACHN renal; 87.5% with CAKI-1 renal. In addition, the growth with A498 renal was 101%.
Regarding `CCN(CC)CCC(CNc1c(C)cnc2cc(Cl)ccc12)c1ccc(Cl)cc1` (stereo not given), the growth is 70.8% in the assay with EKVX NSCLC; 56.7% in the assay on SN12C renal; 41.8% with UO-31 renal; 89.6% in the assay on TK-10 renal; 44.8% in the assay on ACHN renal; 60.1% in the assay with CAKI-1 renal. In addition, the growth in the assay on A498 renal was 19.8%; in the assay on CCRF-CEM leukemia it was 42%; in the assay on MOLT-4 leukemia, 39.5%; in the assay on SR leukemia, -10.8% (active).
As for `CCCC1(CC(=O)O)OCCc2c1[nH]c1ccccc21` (stereo not given), the growth is 120% in the assay with EKVX NSCLC; 98% in the assay with SN12C renal; 86.4% with UO-31 renal; 113% with TK-10 renal; 111% in the assay on ACHN renal; 91% in the assay with CAKI-1 renal. Further, the growth with A498 renal was 106%; in the assay on CCRF-CEM leukemia, 94.1%; in the assay with MOLT-4 leukemia, 87.3%; in the assay on SR leukemia, 84%.
On to `Oc1[nH]c2ccc(Cl)cc2c1/C=c1/ccc2c(c1)N=C(c1cc(F)cc(F)c1)N=2`, for which the growth with EKVX NSCLC was 88.8%; in the assay on SN12C renal, 86.3%; with UO-31 renal, 75.2%; with TK-10 renal, 100%; with ACHN renal it was 67.3%; in the assay with CAKI-1 renal it was 58.6%. Besides, the growth is 72.5% in the assay on A498 renal, 16.6% in the assay with CCRF-CEM leukemia, 12.8% in the assay with MOLT-4 leukemia and 13.9% with SR leukemia.
With `COc1ccc2c(c1)C(=O)c1c-2c(OCCN(C)C)nc2ccccc12`, the growth is 44.7% with EKVX NSCLC; 34.7% in the assay with SN12C renal; -4.51% (active) with UO-31 renal; 43.3% with TK-10 renal; 9.68% (active) with ACHN renal; 14.6% in the assay with CAKI-1 renal. The growth in the assay on A498 renal is 65.8%; with CCRF-CEM leukemia it was 20.9%; in the assay on MOLT-4 leukemia, 4.41% (active).
On to `O=C(Nc1ccncc1)C(=O)c1cn(S(=O)(=O)c2cccc3ccccc23)c2ccccc12`, for which the growth with EKVX NSCLC was 46.9%; in the assay on SN12C renal, 92%; in the assay on UO-31 renal, 58.5%; in the assay on TK-10 renal it was 88.3%; in the assay with ACHN renal it was 87.2%; in the assay with CAKI-1 renal, 60.4%. For the same molecule, the growth in the assay with A498 renal is 80%; with CCRF-CEM leukemia it was 59.5%; in the assay on MOLT-4 leukemia it was 69%; in the assay on SR leukemia, 21.2%.
As for `CN(C)C(=S)N/N=C\C=N/NC(=S)N(C)C`, the growth in the assay with EKVX NSCLC was 38.8%; with SN12C renal, 88.4%; in the assay with UO-31 renal it was 31.7%; with TK-10 renal, 96.5%; in the assay with ACHN renal it was 80%; with CAKI-1 renal, 74.1%. Moreover, the growth is 89% in the assay with A498 renal, 22.6% with CCRF-CEM leukemia, 10% with MOLT-4 leukemia and 35.4% in the assay with SR leukemia.
